Assay [1] concerns the target Cytochrome P450 3A4 (Homo sapiens) (UniProt P08684). The experiment in a line: qHTS Assay for Inhibitors and Substrates of Cytochrome P450 3A4 (AID 884). Further: nearly all actives have a fitted effect of over 50% in size. Further: potency means the concentration at half of the fitted maximal effect. The method, boiled down: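 Luminescent readout of luciferin produced by CYP3A4 (20 nM) dealkylation of Luciferin-PPXE, 25 uM (its KM). NADPH-driven reaction ran 60 min at RT after 10 min compound preincubation; data scaled to 57 uM ketoconazole as 100% inhibition.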
A general note: qHTS replaces the single test concentration by a dilution series.

Assay [2] has as its target Guanine nucleotide-binding protein G(i) subunit alpha-1 (Homo sapiens) (UniProt P63096). The experiment in a line: qHTS Assay for Inhibitors of RGS12 GoLoco Motif Activity (Green Fluorophore) (AID 879).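 Further: negative values mean loss of peptide binding seen as reduced polarization.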 An outline of the steps: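 A drop in FITC polarization marked displacement of the FITC-tagged RGS12 GoLoco peptide (10 nM) from Gαi1 (50 nM). Compounds were incubated 10 min at room temperature in Tris pH 7.5 buffer containing 150 mM NaCl, 0.1 mM GDP and 0.05% NP40; unlabeled peptide titration served as control.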

Assay [3] addresses Cytochrome P450 3A4 (Homo sapiens) (UniProt P08684). The experiment in a line: qHTS Assay for Activators of Cytochrome P450 3A4 (AID 885). Further: nearly all actives have a fitted effect of over 65% in size. An outline of the steps: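 Activators are scored by enhanced luminescence from CYP3A4 conversion of luciferin-PPXE (25uM, equal to KM) to luciferin, after 60 min at RT with an NADPH-regenerating system.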
Assay [4] concerns the target Cytochrome P450 2D6 (Homo sapiens) (UniProt P10635). Briefly: qHTS Assay for Inhibitors and Substrates of Cytochrome P450 2D6 (AID 891). Further: potency means the concentration at half of the fitted maximal effect; nearly all actives have a fitted effect of over 60% in size. An outline of the steps: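 Luminescent read-out of luciferin formed by 5 nM human CYP2D6 demethylating 30 uM Luciferin-ME EGE (Km level) over 60 min at room temperature after NADPH regeneration addition. Data normalized to full inhibition by 1.43 uM quinidine.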

Results filed as inconclusive are left out. A call without a number means that no potency is given here. Calls of active or inactive are those of the source. The call rests on the fitted dose curve; in most records, active means well fitted curve in the direction sought with a large enough effect; inconclusive means small, poorly fitted or top-dose-only effect, or another doubt; inactive means no such curve, though single readings can be large; an effect the other way counts as inactive or inconclusive.

Cytochrome P450 3A4 (Homo sapiens), sequence (P08684 whole entry, looked up): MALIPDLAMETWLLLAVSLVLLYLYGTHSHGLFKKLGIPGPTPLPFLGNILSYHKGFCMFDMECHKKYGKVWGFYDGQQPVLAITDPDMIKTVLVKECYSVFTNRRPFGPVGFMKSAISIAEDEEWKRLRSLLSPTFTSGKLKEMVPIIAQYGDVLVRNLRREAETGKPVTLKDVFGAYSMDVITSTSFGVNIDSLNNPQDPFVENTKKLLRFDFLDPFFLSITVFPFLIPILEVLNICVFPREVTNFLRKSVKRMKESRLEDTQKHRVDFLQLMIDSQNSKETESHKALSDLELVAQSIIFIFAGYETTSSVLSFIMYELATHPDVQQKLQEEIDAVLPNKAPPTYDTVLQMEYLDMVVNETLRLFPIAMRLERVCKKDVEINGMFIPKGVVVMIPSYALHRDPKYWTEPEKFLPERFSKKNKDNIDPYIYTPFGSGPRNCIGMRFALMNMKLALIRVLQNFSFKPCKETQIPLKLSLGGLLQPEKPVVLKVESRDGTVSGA
Cytochrome P450 2D6 (Homo sapiens), sequence (P10635 whole entry, looked up): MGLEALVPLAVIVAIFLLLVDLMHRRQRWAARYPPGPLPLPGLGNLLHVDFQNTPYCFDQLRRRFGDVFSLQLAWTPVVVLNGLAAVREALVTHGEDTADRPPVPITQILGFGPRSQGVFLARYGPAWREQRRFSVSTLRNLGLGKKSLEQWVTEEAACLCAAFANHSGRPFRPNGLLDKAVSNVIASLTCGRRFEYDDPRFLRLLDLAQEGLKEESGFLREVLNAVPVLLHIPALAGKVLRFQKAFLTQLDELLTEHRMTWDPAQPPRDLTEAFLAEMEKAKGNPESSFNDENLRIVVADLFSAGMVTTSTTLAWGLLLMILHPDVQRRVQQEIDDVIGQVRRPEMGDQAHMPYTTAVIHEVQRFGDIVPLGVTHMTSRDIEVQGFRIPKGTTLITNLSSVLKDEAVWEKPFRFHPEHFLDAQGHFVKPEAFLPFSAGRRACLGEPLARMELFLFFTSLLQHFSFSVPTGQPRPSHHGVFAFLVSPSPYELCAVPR
Guanine nucleotide-binding protein G(i) subunit alpha-1 (Homo sapiens), sequence (P63096 whole entry, looked up): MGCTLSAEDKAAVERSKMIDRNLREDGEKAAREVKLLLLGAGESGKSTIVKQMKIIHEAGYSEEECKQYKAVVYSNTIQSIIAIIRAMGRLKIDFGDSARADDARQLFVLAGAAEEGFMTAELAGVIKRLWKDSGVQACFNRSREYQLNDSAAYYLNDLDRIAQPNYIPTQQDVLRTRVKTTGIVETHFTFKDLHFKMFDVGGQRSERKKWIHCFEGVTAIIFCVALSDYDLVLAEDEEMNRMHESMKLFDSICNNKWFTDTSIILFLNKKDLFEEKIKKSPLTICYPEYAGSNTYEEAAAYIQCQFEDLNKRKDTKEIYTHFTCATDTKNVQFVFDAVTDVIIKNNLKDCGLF

Take `CC(C)(C)c1ccc(/C=C/C(=O)Nc2ccc3c(c2)OCCO3)cc1`: the Potency result in assay [1] is “inactive”.

On to `CNCCNS(=O)(=O)c1cccc2cnccc12`, for which the Potency entry in assay [2] and in assay [3] was “inactive” each time.

Consider `Fc1ccc(CN(C2=NCCN2)c2c(Cl)cccc2Cl)cc1`, for which, in assay [4], the Potency was 1.26 µM (active).

Regarding `COc1cc(N)c(Cl)cc1C(=O)OCCN1CCCCC1`, the Potency in assay [1] was 15.8 µM (active). Besides, the Potency entry in assay [3] was “inactive”.

Turning to `Cn1c(=O)c2[nH]c(C3CCCC3)nc2n(C)c1=O`, the Potency in assay [1] is 39.8 µM (active). The Potency result in assay [3] is “inactive”.

As to `O=C1OC(=O)C2C3CCC(O3)C12` (centres undefined), in assay [1], the Potency entry was “inactive”.

Source of the values: PubChem BioAssay (NCATS).
